# Reference: the supplement of paper PMC6411743
# ± gives the standard deviation of the averaged measurements. Targets with the largest changes are over-represented here; the source holds about 6,500 in all.
# Assays:
# Experiment in all cases: NP40-soluble protein abundance relative to vehicle (solubility fold change) (ratio); higher = more soluble protein in presence of ATP
# ALG5 = molecular target: T1, ALG5 (UniProt Q9Y673)
# T1 sequence (whole entry): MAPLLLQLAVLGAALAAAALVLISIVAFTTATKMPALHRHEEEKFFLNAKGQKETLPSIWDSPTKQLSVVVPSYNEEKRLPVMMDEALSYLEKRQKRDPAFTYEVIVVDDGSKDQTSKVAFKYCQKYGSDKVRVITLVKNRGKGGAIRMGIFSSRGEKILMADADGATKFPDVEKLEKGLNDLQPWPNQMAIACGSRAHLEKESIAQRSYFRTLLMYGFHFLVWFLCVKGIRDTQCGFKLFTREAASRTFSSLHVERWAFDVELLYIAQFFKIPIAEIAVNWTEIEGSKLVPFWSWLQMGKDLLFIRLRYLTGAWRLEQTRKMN
# Procedure, shortened: (§1)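 Each value is a fold change relative to the detergent-processed vehicle, calculated per replicate from vsn-normalised intensities. Jurkat crude lysate received eight concentrations (0.1 to 10 mM) for 10 min at room temperature and 3 min at 37 °C, then was solubilised in 0.8% NP40 with benzonase (60 min, 4 °C). The ultracentrifuged supernatant was TMT-labelled and run by LC-MS/MS in three independent experiments.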
# DDX52 = molecular target: T2, DDX52 (UniProt Q9Y2R4)
# T2 sequence (whole entry): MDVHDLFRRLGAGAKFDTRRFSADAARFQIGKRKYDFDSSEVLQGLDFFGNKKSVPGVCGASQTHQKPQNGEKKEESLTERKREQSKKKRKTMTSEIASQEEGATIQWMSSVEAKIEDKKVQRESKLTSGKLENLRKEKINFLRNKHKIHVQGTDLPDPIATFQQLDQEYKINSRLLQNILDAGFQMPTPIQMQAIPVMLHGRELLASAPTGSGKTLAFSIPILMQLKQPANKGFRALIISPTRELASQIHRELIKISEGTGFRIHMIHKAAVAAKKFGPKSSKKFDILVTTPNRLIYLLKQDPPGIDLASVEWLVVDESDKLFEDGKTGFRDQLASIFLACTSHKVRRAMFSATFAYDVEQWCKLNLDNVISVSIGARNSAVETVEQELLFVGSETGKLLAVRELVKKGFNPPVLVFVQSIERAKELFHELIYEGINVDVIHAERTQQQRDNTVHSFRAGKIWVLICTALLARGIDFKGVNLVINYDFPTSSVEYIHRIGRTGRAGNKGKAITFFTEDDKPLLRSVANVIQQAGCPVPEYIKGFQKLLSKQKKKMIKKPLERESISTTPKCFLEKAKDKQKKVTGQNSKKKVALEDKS
# Procedure, shortened: as §1
# FHOD1 = molecular target: T3, FHOD1 (UniProt Q9Y613)
# T3 sequence (whole entry): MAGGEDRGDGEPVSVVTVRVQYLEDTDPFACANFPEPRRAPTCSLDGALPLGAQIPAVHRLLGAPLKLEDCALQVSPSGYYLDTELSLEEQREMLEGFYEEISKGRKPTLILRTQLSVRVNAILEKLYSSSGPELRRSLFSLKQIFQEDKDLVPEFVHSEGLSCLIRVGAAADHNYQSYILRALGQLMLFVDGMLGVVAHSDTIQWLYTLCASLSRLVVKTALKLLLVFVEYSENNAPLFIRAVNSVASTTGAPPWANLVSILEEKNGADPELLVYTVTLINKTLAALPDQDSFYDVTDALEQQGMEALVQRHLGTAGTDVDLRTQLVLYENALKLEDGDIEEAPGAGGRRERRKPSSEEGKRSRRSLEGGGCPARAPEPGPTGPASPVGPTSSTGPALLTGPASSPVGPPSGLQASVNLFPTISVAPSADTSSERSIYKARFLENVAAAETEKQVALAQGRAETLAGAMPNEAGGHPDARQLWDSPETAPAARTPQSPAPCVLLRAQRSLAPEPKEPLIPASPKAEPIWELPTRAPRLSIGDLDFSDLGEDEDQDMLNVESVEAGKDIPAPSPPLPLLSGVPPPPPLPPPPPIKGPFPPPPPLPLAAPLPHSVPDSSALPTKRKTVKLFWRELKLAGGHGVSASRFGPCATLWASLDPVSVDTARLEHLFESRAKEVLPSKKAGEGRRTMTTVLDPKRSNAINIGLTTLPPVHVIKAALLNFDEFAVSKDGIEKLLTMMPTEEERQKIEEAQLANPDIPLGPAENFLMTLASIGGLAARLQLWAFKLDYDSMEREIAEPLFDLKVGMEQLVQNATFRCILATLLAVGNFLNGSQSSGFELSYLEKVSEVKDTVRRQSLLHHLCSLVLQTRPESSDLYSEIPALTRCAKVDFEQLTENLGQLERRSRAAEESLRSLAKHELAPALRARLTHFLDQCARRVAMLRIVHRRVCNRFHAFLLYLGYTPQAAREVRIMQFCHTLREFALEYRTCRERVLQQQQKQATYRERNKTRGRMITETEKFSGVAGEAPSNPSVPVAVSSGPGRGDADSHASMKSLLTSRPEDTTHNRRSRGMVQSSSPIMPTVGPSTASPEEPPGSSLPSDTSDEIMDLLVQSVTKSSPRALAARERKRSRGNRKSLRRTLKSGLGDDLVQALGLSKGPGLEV
# Procedure, shortened: as §1
# UniProt Q9Y6I3|Q9Y6I3-3 = molecular target: T4, UniProt Q9Y6I3|Q9Y6I3-3
# T4 sequence (whole entry): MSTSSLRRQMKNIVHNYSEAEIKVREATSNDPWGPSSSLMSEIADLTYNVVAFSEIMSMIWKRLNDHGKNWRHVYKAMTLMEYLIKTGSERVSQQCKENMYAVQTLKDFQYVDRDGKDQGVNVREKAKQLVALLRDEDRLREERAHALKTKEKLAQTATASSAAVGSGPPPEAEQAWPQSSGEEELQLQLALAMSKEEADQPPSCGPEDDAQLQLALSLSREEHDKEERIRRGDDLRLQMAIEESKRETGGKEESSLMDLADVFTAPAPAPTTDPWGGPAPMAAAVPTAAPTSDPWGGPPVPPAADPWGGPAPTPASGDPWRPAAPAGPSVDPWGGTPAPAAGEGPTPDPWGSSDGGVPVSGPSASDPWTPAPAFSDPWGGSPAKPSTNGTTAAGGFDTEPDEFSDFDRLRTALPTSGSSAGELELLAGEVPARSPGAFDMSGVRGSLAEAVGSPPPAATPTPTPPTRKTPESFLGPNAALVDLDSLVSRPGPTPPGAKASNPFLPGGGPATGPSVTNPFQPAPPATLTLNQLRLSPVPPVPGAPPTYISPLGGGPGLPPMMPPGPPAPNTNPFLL
# Procedure, shortened: as §1
# [1] = molecular target: T5, UniProt Q9Y6M7-13|Q9Y6M7-6|Q9Y6M7-9|Q9Y6M7-5|A0A0A0MST8
# T5 sequence (whole entry): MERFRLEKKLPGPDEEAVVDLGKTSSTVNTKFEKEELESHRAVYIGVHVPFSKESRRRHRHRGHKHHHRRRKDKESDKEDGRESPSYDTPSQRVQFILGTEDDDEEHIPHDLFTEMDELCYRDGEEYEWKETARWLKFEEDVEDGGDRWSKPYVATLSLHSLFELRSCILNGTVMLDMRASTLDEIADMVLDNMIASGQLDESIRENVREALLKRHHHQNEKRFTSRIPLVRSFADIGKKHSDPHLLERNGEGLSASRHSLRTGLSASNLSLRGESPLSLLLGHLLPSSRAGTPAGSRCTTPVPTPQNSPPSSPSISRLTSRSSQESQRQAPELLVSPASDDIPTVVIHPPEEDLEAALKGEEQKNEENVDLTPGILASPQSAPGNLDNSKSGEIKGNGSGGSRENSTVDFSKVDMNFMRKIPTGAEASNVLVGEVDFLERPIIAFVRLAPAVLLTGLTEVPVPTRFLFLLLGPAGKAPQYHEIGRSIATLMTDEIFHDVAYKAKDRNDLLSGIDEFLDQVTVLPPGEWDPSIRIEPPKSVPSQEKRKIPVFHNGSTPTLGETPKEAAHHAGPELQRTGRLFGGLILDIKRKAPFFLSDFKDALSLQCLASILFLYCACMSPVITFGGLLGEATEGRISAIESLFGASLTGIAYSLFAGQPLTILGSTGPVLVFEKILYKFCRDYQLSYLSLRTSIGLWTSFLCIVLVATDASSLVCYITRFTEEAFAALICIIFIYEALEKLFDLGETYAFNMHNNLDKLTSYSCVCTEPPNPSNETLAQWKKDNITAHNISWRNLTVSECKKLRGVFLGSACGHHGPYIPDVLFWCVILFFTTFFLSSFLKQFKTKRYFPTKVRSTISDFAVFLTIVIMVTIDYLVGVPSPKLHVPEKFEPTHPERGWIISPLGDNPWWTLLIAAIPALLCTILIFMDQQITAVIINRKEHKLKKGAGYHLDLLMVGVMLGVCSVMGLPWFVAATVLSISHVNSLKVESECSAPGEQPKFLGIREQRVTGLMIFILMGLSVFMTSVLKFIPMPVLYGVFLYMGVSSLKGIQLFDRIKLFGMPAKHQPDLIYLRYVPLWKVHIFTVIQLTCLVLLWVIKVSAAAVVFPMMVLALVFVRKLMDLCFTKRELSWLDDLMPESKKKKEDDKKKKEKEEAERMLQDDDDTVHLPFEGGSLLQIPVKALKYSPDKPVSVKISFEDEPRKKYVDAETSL
# Procedure, shortened: as §1
smiles,measurement,setting,value
Nc1ncnc2c1ncn2[C@@H]1O[C@H](COP(=O)(O)OP(=O)(O)OP(=O)(O)O)[C@@H](O)[C@H]1O [adenosine triphosphate],NP40-soluble protein abundance,ALG5; concentration: 1mM,1.03 ± 0.089
same,NP40-soluble protein abundance,ALG5; concentration: 2mM,1.02 ± 0.074
same,NP40-soluble protein abundance,ALG5; concentration: 4mM,1.03 ± 0.088
same,NP40-soluble protein abundance,ALG5; concentration: 6mM,0.97 ± 0.13
same,NP40-soluble protein abundance,ALG5; concentration: 8mM,1.03 ± 0.1
same,NP40-soluble protein abundance,ALG5; concentration: 10mM,1.02 ± 0.058
same,NP40-soluble protein abundance,DDX52; concentration: 1mM,1.11 ± 0.11
same,NP40-soluble protein abundance,DDX52; concentration: 2mM,1.16 ± 0.17
same,NP40-soluble protein abundance,DDX52; concentration: 4mM,1.31 ± 0.27
same,NP40-soluble protein abundance,DDX52; concentration: 6mM,1.41 ± 0.23
same,NP40-soluble protein abundance,DDX52; concentration: 8mM,1.51 ± 0.37
same,NP40-soluble protein abundance,DDX52; concentration: 10mM,1.71 ± 0.49
same,NP40-soluble protein abundance,FHOD1; concentration: 1mM,0.963 ± 0.062
same,NP40-soluble protein abundance,FHOD1; concentration: 2mM,1.01 ± 0.085
same,NP40-soluble protein abundance,FHOD1; concentration: 4mM,1.02 ± 0.058
same,NP40-soluble protein abundance,FHOD1; concentration: 6mM,1.01 ± 0.078
same,NP40-soluble protein abundance,FHOD1; concentration: 8mM,0.952 ± 0.068
same,NP40-soluble protein abundance,FHOD1; concentration: 10mM,0.96 ± 0.055
same,NP40-soluble protein abundance,UniProt Q9Y6I3|Q9Y6I3-3; concentration: 1mM,0.932 ± 0.045
same,NP40-soluble protein abundance,UniProt Q9Y6I3|Q9Y6I3-3; concentration: 2mM,0.915 ± 0.018
same,NP40-soluble protein abundance,UniProt Q9Y6I3|Q9Y6I3-3; concentration: 4mM,0.915 ± 0.023
same,NP40-soluble protein abundance,UniProt Q9Y6I3|Q9Y6I3-3; concentration: 6mM,0.927 ± 0.037
same,NP40-soluble protein abundance,UniProt Q9Y6I3|Q9Y6I3-3; concentration: 8mM,0.907 ± 0.029
same,NP40-soluble protein abundance,UniProt Q9Y6I3|Q9Y6I3-3; concentration: 10mM,0.894 ± 0.014
same,NP40-soluble protein abundance,[1]; concentration: 1mM,1.05 ± 0.022
same,NP40-soluble protein abundance,[1]; concentration: 2mM,1.03 ± 0.026
same,NP40-soluble protein abundance,[1]; concentration: 4mM,1.05 ± 0.036
same,NP40-soluble protein abundance,[1]; concentration: 6mM,1.04 ± 0.032
same,NP40-soluble protein abundance,[1]; concentration: 8mM,1.06 ± 0.024
same,NP40-soluble protein abundance,[1]; concentration: 10mM,1.02 ± 0.034
